# High-throughput results as filed in PubChem BioAssay.
# Hits are enriched below; roughly 11% of the tested compounds scored in any of these assays.
# ALDH1A1 block – ALDH1A1 (human) enzyme inhibition; P00352; Purified ALDH1A1, NADH fluorescence, propionaldehyde substrate; Potency, µM (highest dose often 75.3 µM), for the others: at the highest dose activity, negative = inhibition, most hits filed as inhibitors; actives 7.3% (n = 220,000);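 further: potency means the concentration at half of the fitted maximal effect; plate controls were no enzyme wells and a reference inhibitor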
# Target sequence (P00352 whole entry, looked up): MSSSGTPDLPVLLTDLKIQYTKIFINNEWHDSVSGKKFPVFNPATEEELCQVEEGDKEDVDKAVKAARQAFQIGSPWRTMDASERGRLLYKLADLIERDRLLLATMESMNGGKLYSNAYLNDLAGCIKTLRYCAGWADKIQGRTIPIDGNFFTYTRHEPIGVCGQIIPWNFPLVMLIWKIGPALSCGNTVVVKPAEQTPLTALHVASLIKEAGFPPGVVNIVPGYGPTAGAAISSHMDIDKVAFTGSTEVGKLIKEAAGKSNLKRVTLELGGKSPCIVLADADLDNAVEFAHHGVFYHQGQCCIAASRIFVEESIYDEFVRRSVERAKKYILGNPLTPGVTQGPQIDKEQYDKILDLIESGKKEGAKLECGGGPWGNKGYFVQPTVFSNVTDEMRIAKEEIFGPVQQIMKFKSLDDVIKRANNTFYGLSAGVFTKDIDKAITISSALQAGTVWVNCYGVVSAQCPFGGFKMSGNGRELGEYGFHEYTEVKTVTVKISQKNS
# PNC inhibitor – blocks assembly of the perinucleolar compartment | PC3M PTB-GFP, PNC prevalence imaging, 16 h; stronger effect = lower value | actives 3.1% (n = 140,000) | AID 2417 | activity change (PNC), negative = inhibition, % at 10 µM;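 active means readout at or below -70, meaning at least 70% loss of cells showing the perinucleolar compartment, a nuclear body marking cancer cells; inconclusive means readout between -30 and a set limit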;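 further: plate controls were DMSO wells for no effect and camptothecin positive control wells for full effect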
#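 Read-out is percentage of cells bearing a perinucleolar compartment, from automated 20x imaging of fixed, Hoechst-stained PC3M PTB-GFP cells. Cells were seeded 4 h, then exposed 16 h to compound (23 nl of library stock) in duplicate plates.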
# IMPase Li cell – cell-permeable IMPase inhibitors with lithium potentiation; CHO-M1 cells, IP1 TR-FRET (IP-One), carbachol + lithium; actives 0.35% (n = 210,000); Potency, µM (titrated, usually from 59.4 µM), without a hit: at the highest dose activity, negative = IMPase inhibition, hits mostly inhibitors; active means well fitted inhibition curve with a large enough effect; inconclusive means small, poorly fitted or top-dose-only effect; inactive means no such curve, though single readings can be large or run the other way;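 further: IP1 builds up when IMPase is blocked and the TR-FRET signal falls; potency means the concentration at half of the fitted maximal effect; plate controls were basal vehicle for no effect and high inhibitor control for full effect; nearly all actives have a fitted effect of over 50% in size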
#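 CHO cells stably expressing M1 receptor (2000/well) were cultured 16–30 h, then exposed to compounds with a small lithium addition for 30 min at 37C. IP1 was measured by TR-FRET competition; AC50 from Hill fits.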
# HPGD inh – HPGD (human) dehydrogenase inhibition; Potency, µM, without a hit: top-dose activity change, negative = inhibition, most hits filed as inhibitors; purified HPGD, NADH fluorescence kinetic, PGE2 substrate; P15428; actives 4.3% (n = 150,000); AID 894; further: potency means the concentration at half of the fitted maximal effect
# Target sequence (P15428 whole entry, looked up): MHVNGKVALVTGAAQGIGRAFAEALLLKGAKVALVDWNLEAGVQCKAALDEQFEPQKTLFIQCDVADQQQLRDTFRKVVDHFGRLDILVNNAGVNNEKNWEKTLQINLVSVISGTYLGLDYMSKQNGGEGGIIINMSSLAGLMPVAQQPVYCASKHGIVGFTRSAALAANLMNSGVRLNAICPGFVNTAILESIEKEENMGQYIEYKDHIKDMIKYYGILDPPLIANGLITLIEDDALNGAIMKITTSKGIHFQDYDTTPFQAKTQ
#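 20 nM HPGD preincubated 15 min at room temperature with compound in 50 mM Tris-HCl pH 8, 0.01% Tween 20. Started with 1 mM NAD+ and 30 uM prostaglandin E2; NADH fluorescence (360/450 nm) read 5 times over 30-s intervals, last minus first.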
# IMPase inh – IMPase inhibition in cells; P97697; CHO-M1 cells, IP1 accumulation, HTRF TR-FRET ratio; inhibition (IP1 accumulation), % at 46.1 µM; 120,000 tested, under 10 active; AID 901; active means well fitted curve in the direction sought with a large enough effect in the signal ratio, not every such curve was filed as active; inconclusive means small, poorly fitted or top-dose-only effect, or a change in a side signal; inactive means no such curve, though single readings can be large or run the other way; the % refers to the signal ratio;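 further: cells stimulated with carbachol in lithium chloride buffer; plate controls were DMSO basal wells for no effect and reference inhibitor wells for full effect; higher means more IMPase inhibition seen as more IP1 and lower FRET ratio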
#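 In this qHTS, compounds (final up to 46 uM) act on CHO-M1 cells that are then activated through the M1 receptor with carbachol, in pH 7.4 buffer containing 50 mM LiCl, for 30 min. IP1 accumulation is quantified by the IP-One immunoassay.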
# * = called active by the depositor; ? = inconclusive; · = not tested or not shown; [ ] = remark or other dose. Unless noted, the call rests on the fitted dose curve; in most records, active means well fitted inhibition curve with a large enough effect (not every such curve was filed as active); inconclusive means small, poorly fitted or top-dose-only effect, or another doubt; inactive means no such curve, though single readings can be large or run the other way. Unless noted, on the % scale 0 is the no-effect control and ±100 the full control effect.
SMILES,ALDH1A1 block,PNC inhibitor,IMPase Li cell,HPGD inh,IMPase inh
Cc1ccc(C(C)C)c(OCc2ccc(C(=O)N/N=C/c3ccc(O)cc3O)cc2)c1,4%,-89*,0%,-13%,0
CCOC(=O)CSc1nc2cc(OCC)ccc2cc1C#N,?,8,?,?,7
O=C(Cn1cccc1)NC1CCCCCC1,-2%,36,0%[38.3 µM],14µM*,1
CCOc1ccc(C(=O)Nc2c(C(N)=O)oc3ccccc23)cc1,-2%,-119*,4%,?,-8
CC[C@H]1C2=C3C(CC[C@H]4C(OCc5ccc(F)cc5C(F)(F)F)OC[C@](C)([C@@H]34)N(C(=O)OC(C)(C)C)C2)C2COC(=O)OCC21 (stereo not given in full),-8%,·,-7%,-12%,·
COc1cccc(/C=N/NC(=S)Nc2cccnc2)c1,5%,·,2%,·,·
CC(=O)Nc1ccc(S(=O)(=O)N2CCc3nc(COc4ccccc4)c4c(c3C2)CO[C@@H](C)C4)cc1,9%[13.5 µM],·,7%,1%,·
CC1=CC2C(=O)c3cccc(O)c3C(=O)C2C(O)=C1 (stereo not given),?,·,17%,-13%,·
O=[N+]([O-])c1cc(/C=N/n2cnnc2)ccc1N1CCCC1,1µM*,·,-4%,·,·
CCN(CC)C(=O)c1sc2nc(-c3ccc(OC)cc3)cn2c1C,-14%,15,0%[38.3 µM],14µM*,1
COC(=O)[C@H](Cc1ccccc1)NC(=O)O[C@@H]1C(=O)c2cc(Br)ccc2O[C@H]1c1ccc2c(c1)OCO2,?,·,13%,-8%,·
CN1CCN(c2ccc(S(=O)(=O)N3CCCCC3)cc2[N+](=O)[O-])CC1,-2%,·,-1%,·,·
COc1cc(C(=S)N2CCC(C)CC2)ccc1O,10µM*,5,30%[38.3 µM],14µM*,7
COCCn1c(=O)cnc2cnc(Oc3ccccc3)nc21,?,·,-5%,·,·
CCC(C)NC(=O)c1ccccc1NC(=O)CN1C(=O)c2ccccc2S1(=O)=O (stereo not given),-5%,-19,17%[38.3 µM],-9%,-2
CCCc1cc(=O)[nH]c(SCc2ccccc2)n1,?,-19,14%[38.3 µM],16µM*,8
Cc1nn(-c2ccccc2)c(C)c1C(=O)OCC(=O)NC(=O)NC1CCCC1,-14%,?,·,·,?
CSc1ccc(Cl)c(C(=O)NCc2ccco2)c1,?,?,-9%[38.3 µM],16µM*,-5
CCC(C)(C)n1nnnc1CN1CCC(c2nc3ccc(C)cc3[nH]2)CC1,10µM*,35,10%[38.3 µM],-1%,5
O=C(NCC1CCCO1)c1nn2cccnc2c1Cl (stereo not given),-6%,-10,17%[38.3 µM],25µM*,-13
CCSc1cnn(-c2ccccc2)c(=O)c1SCC,?,61,10µM*,-21%,?
Cc1ccc(C)c(NS(=O)(=O)c2ccc(NC(=O)c3ccco3)cc2)c1,-1%,-100*,10%,-7%,-2
CCC(=NCCN1CCNCC1)C1=C(O)CC(C)(C)CC1=O,?,-21,26%[38.3 µM],-2%,18
COC(=O)N1[C@H]2CC[C@@]3(C)CC(=O)C[C@]1(C)C3c1ccccc12,8%,·,2%,-8%,·
CCCn1c(SCC(=O)Nc2sc(C)c(C)c2C#N)nnc1C(C)C,2.8µM*,?,·,·,-5
SMILES,ALDH1A1 block,PNC inhibitor,IMPase Li cell,HPGD inh,IMPase inh
O=C1[C@H]2[C@H]3[C@H](O)[C@H](O)C/C(=N/OCc4ccccc4)[C@@H]3CC[C@@H]2C(=O)N1C[C@@H]1CCCO1,24%[13.5 µM],·,·,·,·
Cc1ccc2cc(CCNC(=O)CC(C)(C)C)c(=O)[nH]c2c1C,4%,-14,13µM*,-25%,?
Cc1ccc(C(C)C)c(Oc2nnnn2-c2ccccc2)c1,18µM*,?,43%[38.3 µM],-3%,8
Cc1c(N/C(=N/S(=O)(=O)c2ccc(Cl)cc2)c2ccccc2)c(=O)n(-c2ccccc2)n1C,2%,?,0%,-6%,·
N#CC(C#N)=Cc1ccc(OC(=O)c2ccccn2)cc1,2µM*,-21,0%,-9%,2
CCn1c(SCC(=O)N2CCCC2)nnc1-c1ccc(N)cc1,1%,288,1%,-17%,6
CN(C)/C=N/c1sc2c(c1C#N)CCCCC2,4µM*,-11,-3%,-24%,·
C/C(=N\Nc1cccc2cccnc12)c1ccc(N)cc1,8.9µM*,·,7%,·,·
CC(C)=CCC[C@](C)(O[C@@H]1O[C@H](CO)[C@@H](O)[C@H](O)[C@H]1O)[C@H]1CC[C@]2(C)[C@@H]1[C@H](O)C[C@@H]1[C@@]3(C)CC[C@H](O[C@@H]4O[C@H](CO)[C@@H](O)[C@H](O)[C@H]4O[C@@H]4O[C@H](CO)[C@@H](O)[C@H](O)[C@H]4O)C(C)(C)[C@@H]3[C@@H](O)C[C@]12C,6%,·,-3%,-5%,·
CC(C)Oc1ccc(C(=O)NC2=NCCS2)cc1,20µM*,·,1%,·,·
CCOC(=O)c1c(C)nc2sc3c(=O)n(-c4ccc(OC)cc4)nnc3c2c1-c1ccc(OC)cc1,-9%,-106*,-2%[38.3 µM],-12%,0
CC(C)N1CCc2c(sc(NC(=O)c3ccc(S(=O)(=O)N4CCOCC4)cc3)c2C#N)C1,10µM*,-10,-26%[38.3 µM],-14%,-2
Cc1cc(N2C(=O)C3C4CC(c5ccccc5)C(C4)C3C2=O)no1 (stereo not given),16%,·,-3%,·,·
COc1ccc(CCN2C(=O)CC(Nc3ccc(N4CCOCC4)cc3)C2=O)cc1OC (stereo not given),?,11,5%[38.3 µM],-5%,19
Cc1ccc(-n2ncc3c(SCc4cccnc4)ncnc32)c(C)c1,1%,·,8%,·,·
CC1(C)Cc2nc3nc(SCC(=O)NCCc4ccccc4)n(-c4ccccc4)c(=O)c3cc2CO1,2.5µM*,36,-9%[38.3 µM],-14%,4
C=CCn1c(SCC(=O)c2ccc(OC)cc2)nnc1C(C)NC(=O)c1cccs1 (stereo not given),?,66,7%[38.3 µM],-14%,5
CCOC(=O)CSc1nc2ccccc2c(=O)n1CC(C)C,?,·,10%,·,·
Cc1ccc(C(=O)NCCCc2ccccc2)s1,-3%,-22,-9%,-25%,·
Cc1cccc(NS(=O)(=O)c2ccc(NC(=O)CN(c3cc([N+](=O)[O-])ccc3C)S(C)(=O)=O)cc2)c1,12%,-113*,6%,-6%,·
O=C(CSc1nnc(CNc2ccccc2)o1)N1CCc2ccccc21,16µM*,?,-10%[38.3 µM],-9%,-14
O=C(NCc1ccccc1Cl)c1cnc2n(c1=O)CCS2,14µM*,6,-14%[38.3 µM],-25%,4
Fc1ccc(C2=NNC(=NCc3ccccc3)SC2)cc1F,?,·,-7%,·,·
COC(=O)C1=C(O)/C(=C\c2cc(C)n(-c3ccccc3F)c2C)N=C1C,11µM*,·,45%,·,·
Clc1cccc(-c2ccc(C=Nc3ccc(N4CCOCC4)cc3)o2)c1,?,?,-14%,-10%,·
Cn1c(OCc2ccco2)nc2c1c(=O)n(Cc1ccc(Cl)c(Cl)c1)c(=O)n2C,25µM*,28,15%[38.3 µM],-16%,5
